PubChem BioAssay AID770 (SRMLSC, 2007)
Among all 3,300 compounds or so, fewer than 10 were called active.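 How the source made its calls: active means growth inhibition above 90% in viable cell count at a single dose; inactive means growth inhibition below 90%.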 The list is a sample of the results.

Assay: HT29 colon tumor cell growth inhibition, primary screen, imaging, high content imaging, 24 h, CellTiter-Glo (AID 770);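 on condensed nuclei: share of cells whose nuclear area falls below control median minus 1.5 SD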
Settings: HT29 cell number by imaging, at 10 µM, stronger effect = higher value; for condensed nuclei: measured here: percent cells with condensed nuclei
[1] = measured here: ATP CellTiter-Glo viability

Row | Structure (SMILES) | growth inhibition | growth inhibition [1] [%] | condensed nuclei [%]
1 | CC1CCc2cc(F)cc3c(O)c(C(=O)NCC4CCCO4)c(=O)n1c23 (stereo unspecified) | 12.1% (inactive) | 11.9 | 2.11
2 | Cc1c(C)c2cc(Cl)c(O)c(CN3CCCC(C)C3)c2oc1=O (stereo unspecified) | 25.4% (inactive) | -6.25 | 3.35
3 | CC12CN3CC(C)(CN(C1)C3c1ccc(Cl)cc1Cl)C2O (stereo unspecified) | 15% (inactive) | 0.64 | 2.07
4 | COc1cc(-c2nn3c(COc4ccccc4)nnc3s2)cc(OC)c1OC | 56.5% (inactive) | 9.54 | 5.76
5 | COc1ccc(OC)c(C2NC(=O)c3sc(=S)n(-c4ccccc4)c3N2)c1 (stereo unspecified) | 36.6% (inactive) | 16.9 | 4.81
6 | O=C(C1=C(O)C(=O)N(CCCN2CCOCC2)C1c1ccccn1)c1cc2ccccc2o1 (stereo unspecified) | -11.4% (inactive) | -7.9 | 2.31
7 | COc1ccc(-n2ccc(=O)c3c2CCCC3=O)cc1 | -18.6% (inactive) | 1.93 | 3.07
8 | COc1ccccc1NC(=O)c1c(C)cc(=O)oc1C | 2.52% (inactive) | -2.65 | 1.89
9 | FC(F)(F)c1cccc(N2CCc3cn[nH]c32)c1 | 21.1% (inactive) | -4.43 | 4.2
10 | CCOC(=O)C(NC=O)(NC(C)(C)C)C(=O)OCC | -28.5% (inactive) | -6.54 | 2.61
11 | CCN(CC)CCNc1nc(-c2ccco2)c2c(c1C#N)CC(C)(C)OC2 | 0.38% (inactive) | -1.61 | 4.74
12 | CCOc1nc(SCCOc2ccc(C)cc2)nc(N(C)C)n1 | -2.97% (inactive) | -13.9 | 2.83
13 | CN1CCN(CCCN2c3ccccc3Sc3ccc(C(F)(F)F)cc32)CC1 | 95.6% (active) | 87.9 | 15.7
14 | CCCCCC(=O)N1CC2(C)CN(C(=O)CCCCC)CC(C)(C1)C2=O | -27.8% (inactive) | -0.56 | 1.67
15 | Cc1cc(C)nc(NC2=NCC(=O)N2c2ccccc2)n1 | -50.8% (inactive) | -10.6 | 3.13
16 | COc1cc(C2C(C(=O)c3ccc(C)o3)=C(O)C(=O)N2c2cc(C)on2)cc(OC)c1OC (stereo unspecified) | -22% (inactive) | -13.1 | 3.21
17 | CCCCSc1nnc(-c2ccc(NC(C)=O)cc2)n1C | 14.5% (inactive) | 6.32 | 2.33
18 | CCCCOc1ccc(CN(C)c2ncnc(N)n2)cc1 | 56% (inactive) | 22.5 | 6.77
19 | O=C1CC(c2ccccc2)NC(=O)N1 (stereo unspecified) | -5.61% (inactive) | 1.46 | 3.08
20 | O=C(NCCN1CCCCC1)c1ccc(=O)oc1 | -6.93% (inactive) | -12.9 | 2.43
21 | COC(=O)c1n[nH]c2ccccc12 | 52.2% (inactive) | 8.18 | 5
22 | COc1ccc(C2Nc3ccccc3C(=O)N2Cc2ccco2)cc1CN1C(=O)c2ccccc2C1=O (stereo unspecified) | -35.2% (inactive) | -9.9 | 3.89
23 | CCOP(=O)(c1ccccc1)C1(C#N)CCCC1 (stereo unspecified) | -30.7% (inactive) | -12.2 | 4.43
24 | CC(=O)N1CC=C2C(C#N)=C(N)C(C#N)(C#N)[C@H](c3ccoc3)[C@H]2C1 | 6.78% (inactive) | -12.8 | 3.16
25 | COc1ccc(OC)c(NC(=O)CSc2nnc(-c3ccco3)n2-c2ccc(C(=O)O)cc2)c1 | 5.68% (inactive) | -8.2 | 4.63
26 | CSc1nc(N2CCCC2)c2c(c1C#N)CC(C)(C)OC2 | -22.4% (inactive) | -13.8 | 2.73

Row | Structure (SMILES) | growth inhibition | growth inhibition [1] [%] | condensed nuclei [%]
27 | COc1cccc(CNc2ncc(Br)cc2Br)c1O | 28.4% (inactive) | 3.03 | 8.79
28 | CC(C)c1ccc(O)c(N)c1 | -26.1% (inactive) | 2.95 | 5.48
29 | Cc1ccc(Oc2nc3c(c(=O)n(Cc4ccccc4F)c(=O)n3C)n2C)cc1 | 1.1% (inactive) | 5.27 | 1.09
30 | N#CC(C(=O)NC1CC1)c1nc2ccccc2nc1N1CCN(C/C=C/c2ccccc2)CC1 (stereo unspecified) | -33.2% (inactive) | -7.38 | 1.95
31 | COc1ccc(OC)c(C2/C(=C(\O)c3ccc(OC)c(Cl)c3)C(=O)C(=O)N2CCN(C)C)c1 (stereo unspecified) | -11.2% (inactive) | -7.25 | 3.18
32 | CCSc1nnc(NC(=O)C(CC)(C(F)(F)F)C(F)(F)F)s1 | 3.79% (inactive) | -3.56 | 3.03
33 | Cn1c(NCC(O)c2ccccc2)nc2c1c(=O)n(Cc1ccc(Cl)c(Cl)c1)c(=O)n2C (stereo unspecified) | 46.1% (inactive) | 22.7 | 1.95
34 | O=C(NCc1ccccn1)c1ccc(=O)oc1 | 3.8% (inactive) | -10.6 | 2.33
35 | COC(=O)c1cc(Br)c(=O)n(Cc2cccnc2)c1 | 6.29% (inactive) | -14.1 | 1.99
36 | CC1(C)CC(=O)C2=C(C1)N(Cc1ccco1)C(=O)C2(O)C(F)(F)F (stereo unspecified) | 11% (inactive) | -21.1 | 2.44
37 | O=C1NCC(COCC2CC=CCC2)O1 (stereo unspecified) | 12.9% (inactive) | -2.87 | 2.4
38 | CCOC(=O)/C=c1\s/c(=C(\C#N)C(=O)OCC)n(-c2ccccc2)c1=O | -8.81% (inactive) | -10.2 | 2.51
39 | CCCCCCc1cc2cc(-c3nnc(-c4ccccc4O)o3)c(=O)oc2cc1O | 47% (inactive) | 17.7 | 6.21
40 | C/C(=N\O)C(=O)NCCCNCCCN(C)C | 28.6% (inactive) | 10.3 | 4.53
41 | O=C1C2ON(c3ccccc3)C(c3cccnc3)C2C(=O)N1Cc1ccccc1 (stereo unspecified) | 13.7% (inactive) | -16.2 | 2.97
42 | O=C1OC(Nc2ccc(Br)cn2)c2ccccc21 (stereo unspecified) | -21.1% (inactive) | 2.61 | 3.37
43 | C=CCN=C(C)C1=C(O)CCC1=O | -21.7% (inactive) | -5.99 | 1.55
44 | COc1nc(NS(=O)(=O)c2ccc(C)cc2)nc(C)c1Cl | 9.89% (inactive) | -6.08 | 2.47
45 | OCCN1CCN(CCCN2c3ccccc3Sc3ccc(Cl)cc32)CC1 | 95.8% (active) | 77.7 | 11.7
46 | O=S(=O)(/C=C/c1ccccc1)Nc1ccc2c(c1)OCO2 | -3.8% (inactive) | -13.4 | 3.87
47 | COc1ccc(C2CC(=O)C(C=NCCN3CCOCC3)=C(O)C2)cc1 (stereo unspecified) | 30% (inactive) | -14.6 | 0.91
48 | N#CC1=C(SCC(=O)c2ccc(Cl)cc2)NC2=C(C(=O)CCC2)C1c1ccco1 (stereo unspecified) | 64.2% (inactive) | 40 | 20.2
49 | CN1C(=O)c2ccc(N(C)C)cc2C1=O | -24.1% (inactive) | -7.32 | 1.05
50 | CSc1nncc(=O)[nH]1 | -17.8% (inactive) | 10.8 | 1.83
51 | CCOc1cc(C2Nc3ccccc3C(=O)N2c2ccccc2OC)ccc1O (stereo unspecified) | 1.14% (inactive) | -2.4 | 1.12
52 | CC1(C)Cc2c(sc3c4nnnn4c4nnnn4c23)CO1 | 6.59% (inactive) | -3.55 | 2.72

Row | Structure (SMILES) | growth inhibition | growth inhibition [1] [%] | condensed nuclei [%]
53 | CCOC(=O)CSc1nc(N)c(C#N)c(-c2ccc(OC)cc2)c1C#N | -7.67% (inactive) | -12.5 | 3.97
54 | COCc1[nH]nc2c1C(c1ccccc1OC)C(C#N)=C(N)O2 (stereo unspecified) | 34.7% (inactive) | -0.21 | 3.93
55 | Cc1cc(C)n(Cc2cc(C)c(Cn3nc(C)cc3C)cc2C)n1 | -26.1% (inactive) | -2.81 | 2.58
56 | CC1(C)Cc2c(C#N)c(OCC(=O)c3ccc(Cl)cc3)nc(-c3ccoc3)c2CO1 | 18.7% (inactive) | 21.9 | 4.85
57 | CCOc1ccc2c(C)nc(NC3=NC(C)(C)C=C(C)N3)nc2c1 | 18.5% (inactive) | 16.6 | 3.47
58 | N#Cc1c(NCCN)nc(NCc2ccccc2)c2c1CCN(Cc1ccccc1)C2 | 48.7% (inactive) | 41.2 | 7.1
59 | Cc1cccn2c(=O)c3cc(C(N)=S)c(=N)n(CCCOC(C)C)c3nc12 | -47.5% (inactive) | -18.1 | 3.48
60 | Cc1ccc(N2C(=O)CC3(CC4C=CC3C4)C2=O)cc1 (stereo unspecified) | -2.66% (inactive) | 9.8 | 2.87
61 | CCN(CC)c1ccc(C2Nc3cccc4cccc(c34)N2)c(O)c1 | 39.6% (inactive) | 11.2 | 9.18
62 | O=C(C/C(=N/O)c1ccccc1O)C(F)F | -0.96% (inactive) | -14.3 | 1.25
63 | Cc1c(OCc2ccccc2)c(=O)ccn1Cc1ccccc1 | -0.34% (inactive) | -10.9 | 1.99
64 | O=S(=O)(c1cccc2nsnc12)N1CCN(C/C=C/c2ccccc2)CC1 | -27% (inactive) | 4.18 | 4.32
65 | O=c1[nH]cnc2cc(-c3ccccc3)sc12 | 7.95% (inactive) | 3.25 | 2.77
66 | CCOC(=O)C1=C(C)NC(SCC(=O)Nc2nc(C)cs2)=C(C#N)C1c1cccs1 (stereo unspecified) | 7.8% (inactive) | 22.8 | 5.36
67 | C=CCc1c(C)nc(SCCC)[nH]c1=O | -39.5% (inactive) | 9.14 | 4.83
68 | CCCOc1ccc(C2NC(=O)NC2=O)cc1 (stereo unspecified) | 10.6% (inactive) | -11.9 | 16
69 | CC(C)OC(=O)CC1=NC(=O)CS1 | -22% (inactive) | -8.97 | 3.69
70 | CCCOc1ccc(Cc2nn[nH]n2)cc1 | 36.3% (inactive) | 4.03 | 4.59
71 | Cn1c(SCC(=O)N2CCOCC2)nnc1-c1ccc(Cl)cc1Cl | 30.4% (inactive) | -11.5 | 2.99
72 | O=C1C(=O)N(CCCn2ccnc2)C(c2ccccn2)/C1=C(/O)c1ccccc1 (stereo unspecified) | 20.5% (inactive) | -11.5 | 3.21
73 | CCN(CC)CCCn1c(C)cc2c(c1=O)C(c1ccccc1)C(C#N)=C(N)O2 (stereo unspecified) | 3.77% (inactive) | -0.04 | 3.21
74 | O=C(O)CCc1cc(I)c(Oc2ccc(O)c(I)c2)c(I)c1 | 4.78% (inactive) | 3.12 | 4.44
75 | CCOC(=O)C1CCCN(c2nc3ccccc3nc2C(C#N)C(=O)OCCOC)C1 (stereo unspecified) | 49.2% (inactive) | 70 | 9.83
76 | CCOC(=O)c1ccc(-n2c(=O)[nH]c3ccccc3c2=O)cc1 | -28.4% (inactive) | -4.1 | 4.94
77 | CC(C)CSc1nc(N2CCOCC2)c2c(c1C#N)CC(C)(C)SC2 | -12.2% (inactive) | 13.9 | 2.93
